Experimental data reported in PubChem BioAssay (NCATS).
Values joined by “and” are separate entries in the source; they are usually repeats but may differ in a detail not shown here. Equal values may be shown once. Values without a mark were called inactive. Records with an inconclusive call do not appear. Active and inactive are the calls of the source. Unless noted, calls follow the shape of the dose curve; as a rule, active = well fitted inhibition curve with a large enough effect; inconclusive = small, poorly fitted or top-dose-only effect; inactive = flat fitted curve, though single readings scatter. Non-standard residues stand in square brackets, D forms with d. Residues, ends and D or L forms follow the SMILES beside them. Orn = NCCC[C@H](N)C(=O)O

Columns and labels:
[1] = Drug repurposing screens with cells derived from glioblastoma tumor samples (AID 1345199); conditions: GBM patient neurospheres viability, ATP luminescence, 48 h; also: nearly all actives have a fitted effect of over 40% in size; also: potency is read from the fitted curve at half-maximal effect; as to activity, negative = cell killing: % is scaled to controls: 0 for no effect and ±100 for the full control effect
Method in brief: (§1)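 Four patient lines of CD133+ GBM neurospheres were screened at several concentrations; hits were retested in those lines plus three slower-growing GBM lines, using 48-hour treatment and ATP-based viability.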

astro = control astrocytes; test: as above; conditions: viability, ATP luminescence, 48 h; series mostly up to 45.9 µM
Method in brief: as §1

[2] = molecular target: Nuclear receptor subfamily 1 group I member 2 (Rattus norvegicus) (UniProt Q9R1A7); test: qHTS assay for small molecule activators of the rat pregnane X receptor (rPXR) signaling pathway (AID 651751; call rule not given here; also: 0% is about no effect); conditions: rPXR reporter cells, luciferase (One-Glo), 24 h
Sequence of Nuclear receptor subfamily 1 group I member 2 (Rattus norvegicus) (Q9R1A7 whole entry, looked up): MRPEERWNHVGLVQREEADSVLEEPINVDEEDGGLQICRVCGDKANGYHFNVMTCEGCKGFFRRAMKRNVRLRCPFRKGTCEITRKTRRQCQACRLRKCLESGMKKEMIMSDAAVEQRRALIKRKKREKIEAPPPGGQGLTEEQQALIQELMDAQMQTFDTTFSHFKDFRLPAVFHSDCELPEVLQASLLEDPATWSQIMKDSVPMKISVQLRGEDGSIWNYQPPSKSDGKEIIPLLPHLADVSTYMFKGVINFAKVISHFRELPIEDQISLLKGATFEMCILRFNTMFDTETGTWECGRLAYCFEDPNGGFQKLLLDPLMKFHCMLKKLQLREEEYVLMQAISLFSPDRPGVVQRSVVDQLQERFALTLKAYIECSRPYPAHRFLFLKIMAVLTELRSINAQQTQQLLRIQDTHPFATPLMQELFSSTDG

[3] = qHTS assay for small molecule activators of the human pregnane X receptor (PXR) signaling pathway (AID 720659; call rule not given here; also: 0% is about no effect); conditions: DPX-2 HepG2 CYP3A4-luciferase, 24 h; series mostly up to 92.3 µM
[4] = at 45.9 µM (top of the series), tumour line B
[5] = at 46.1 µM (top of the series), tumour line C
[6] = at 20 µM (top of the series), tumour line C
[7] = at 45.9 µM (top of the series), tumour line D

Which results are given for `CCCCC(CC)COC(=O)CC(C(=O)OCC(CC)CCCC)S(=O)(=O)O` (stereo not given)?
activity, negative = cell killing [1, 4]: 1.3%; activity, negative = cell killing ([1]; at 46 µM (top of the series), tumour line A): -17.3% and -22.7%; activity, negative = cell killing [1, 5]: -38.9%; Potency (astro): inactive; max response [2]: 6.97%

With `CC(C)C[C@@H]1NC(=O)[C@H](CCCN)NC(=O)[C@H](C(C)C)NC(=O)[C@@H]2CCCN2C(=O)[C@@H](Cc2ccccc2)NC(=O)[C@H](CC(C)C)NC(=O)[C@H](CCCN)NC(=O)[C@H](C(C)C)NC(=O)[C@@H]2CCCN2C(=O)[C@@H](Cc2ccccc2)NC1=O` (cyclo(V[Orn]L[dF]PV[Orn]L[dF]P)) as the compound, how does the Potency (astro) read?
Its Potency is 3.98 µM (active).

With `O=C(Nc1ccc(Br)cc1)c1cc(Br)c(Br)s1` as the compound, how does the Potency (astro) read?
Its Potency is 11.2 µM (active).

For `CCCCCCCCCCCCCCCCCCOP(=O)([O-])OC1CC[N+](C)(C)CC1`, which activity, negative = cell killing [1, 6] is on record?
Its activity, negative = cell killing is -12.3%.

What about the activity, negative = cell killing ([1]; at 21.2 µM (top of the series), tumour line B) of the same compound?
The activity, negative = cell killing was -9.9%.

What about the activity, negative = cell killing ([1]; at 21.2 µM (top of the series), tumour line D) of the same compound?
Its activity, negative = cell killing is -6.99%.

What about the Potency (astro) of the same compound?
The Potency was “inactive”.

With `CC(C(=O)O)c1ccc(N2Cc3ccccc3C2=O)cc1` (stereo not given) as the compound, how does the Potency (astro) read?
The Potency was 10 µM (active).

With `Cc1cc(/C=C/c2ccc3cc(N(C)C)ccc3[n+]2C)c(C)n1-c1ccccc1` as the compound, how does the activity, negative = cell killing [1, 6] read?
Its activity, negative = cell killing is -11.8%.

What about the Potency (astro) of the same compound?
The Potency was 11.2 µM (active).

For `Cc1cc(CC(C)CC(C)(C)C)n(O)c(=O)c1` (stereo not given) (tested in a mixture with another compound), which Potency (astro) is on record?
Its Potency is 20 µM (active).

Which results are given for `O=C(COc1ccc(Cl)cc1)OCCNC12CC3CC(CC(C3)C1)C2`?
activity, negative = cell killing [1, 4]: -5.61%; activity, negative = cell killing [1, 7]: -18.7%; activity, negative = cell killing [1, 5]: -2.27%; Potency (astro): inactive

For `CCCCC(=O)OCC(=O)[C@]1(O)Cc2c(O)c3c(c(O)c2[C@@H](O[C@H]2C[C@H](NC(=O)C(F)(F)F)[C@H](O)[C@H](C)O2)C1)C(=O)c1c(OC)cccc1C3=O`, which Potency (astro) is on record?
The Potency was 2.24 µM (active).

With `O=S(=O)(O)c1cc(O)c2c(N=Nc3ccc(Nc4ccccc4)c4c(S(=O)(=O)O)cccc34)cc(S(=O)(=O)O)cc2c1` as the compound, how does the Potency (astro) read?
The Potency was 14.1 µM (active).

Which Potency (astro) does the source give for `CC[C@@H](C(=O)O)[C@@H]1O[C@@H]([C@@H](C)[C@H](O)[C@H](C)C(=O)[C@H](CC)[C@H]2O[C@]3(C=C[C@@H](O)[C@]4(CC[C@@](C)([C@H]5CC[C@](O)(CC)[C@H](C)O5)O4)O3)[C@H](C)C[C@@H]2C)[C@@H](C)C[C@@H]1C` here?
Its Potency is 0.794 µM (active).

With `CNc1cc(OC)c(C(=O)N[C@H]2CCN(Cc3ccccc3)[C@H]2C)cc1Cl` as the compound, how does the activity, negative = cell killing [1, 4] read?
Its activity, negative = cell killing is -17.5%.

What about the Potency ([1]; tumour line A) of the same compound?
The Potency was 7.08 µM (active).

And the Potency ([1]; tumour line D)?
Its Potency is 20 µM (active).

And the Potency (astro)?
The Potency was “inactive”.

Which results are given for `CCC(=O)NCCC1CCc2ccc3c(c21)CCO3` (stereo not given)?
activity, negative = cell killing [1, 4]: -16.2%; activity, negative = cell killing [1, 5]: -14.5%; Potency ([1]; tumour line A): 11.2 µM (active); Potency (astro): inactive

Which activity, negative = cell killing [1, 5] does the source give for `CC(C)(C)NC(=O)[C@@H]1C[C@@H]2CCCC[C@@H]2CN1C[C@@H](O)[C@H](Cc1ccccc1)NC(=O)[C@H](CC(N)=O)NC(=O)c1ccc2ccccc2n1` here?
Its activity, negative = cell killing is 7.54%.

And the Potency ([1]; tumour line A)?
Its Potency is 4.47 µM (active).

What about the Potency (astro) of the same compound?
The Potency was “inactive”.

Which results are given for `CCOC(=O)C1=C(C)NC(C)=C(C(=O)OCC)C1c1ccccc1C=CC(=O)OC(C)(C)C`?
activity, negative = cell killing [1, 5]: 2.25%; Potency ([1]; tumour line A): 2.24 µM (active); Potency ([1]; tumour line D): 12.6 µM (active); Potency (astro): 20 µM (active)

For `CCNC(=O)[C@@H]1CCCN1C(=O)[C@H](CCCN=C(N)N)NC(=O)[C@H](CC(C)C)NC(=O)[C@@H](Cc1c[nH]c2ccccc12)NC(=O)[C@H](Cc1ccc(O)cc1)NC(=O)[C@H](CO)NC(=O)[C@H](Cc1c[nH]c2ccccc12)NC(=O)[C@H](Cc1cnc[nH]1)NC(=O)[C@@H]1CCC(=O)N1`, which Potency (astro) is on record?
Its Potency is 8.91 µM (active).

With `CC(C)=O` as the compound, how does the activity, negative = cell killing [1, 4] read?
The activity, negative = cell killing was -1.76%.

And the activity, negative = cell killing [1, 7]?
The activity, negative = cell killing was -10.6%.

And the activity, negative = cell killing [1, 5]?
Its activity, negative = cell killing is -8.82%.

What about the max response [2] of the same compound?
Its max response is 2.78%.

And the outcome [3]?
Its outcome is “inactive”.

With `CO[C@H]1C=CO[C@@]2(C)Oc3c(C)c(O)c4c(O)c(c5c(nc6cc(C)ccn65)c4c3C2=O)NC(=O)/C(C)=C\C=C[C@H](C)[C@H](O)[C@@H](C)[C@@H](O)[C@@H](C)[C@H](OC(C)=O)[C@@H]1C` as the compound, how does the activity, negative = cell killing [1, 4] read?
The activity, negative = cell killing was -10.2%.

And the activity, negative = cell killing [1, 7]?
Its activity, negative = cell killing is -26.2%.

What about the activity, negative = cell killing [1, 5] of the same compound?
Its activity, negative = cell killing is -2.47%.

And the Potency (astro)?
Its Potency is “inactive”.

For `CCOc1ccc(N=Nc2ccc(N)cc2N)cc1`, which Potency (astro) is on record?
Its Potency is 2.51 µM (active).

Which Potency (astro) does the source give for `COc1cc(-c2ccc(-[n+]3nc(-c4ccccc4)nn3-c3ccc([N+](=O)[O-])cc3)c(OC)c2)ccc1-[n+]1nc(-c2ccccc2)nn1-c1ccc([N+](=O)[O-])cc1` here?
Its Potency is 3.55 µM (active).

With `CO[C@H](C(=O)[C@@H](O)[C@@H](C)O)C1Cc2cc3cc(O[C@H]4C[C@@H](O[C@H]5C[C@@H](O)[C@H](O)[C@@H](C)O5)[C@@H](O)[C@@H](C)O4)c(C)c(O)c3c(O)c2C(=O)[C@H]1O[C@H]1C[C@@H](O[C@H]2C[C@@H](O[C@H]3C[C@](C)(O)[C@H](O)[C@@H](C)O3)[C@H](O)[C@@H](C)O2)[C@H](O)[C@@H](C)O1` (stereo not given in full) as the compound, how does the Potency (astro) read?
The Potency was 0.112 µM (active).
